# Laboratory results as given in ChEMBL document CHEMBL1961873, “Compounds: GSK PKIS; Assays: Nanosyn kinase panel” (2012).
# Tests used:
# [1] = target: T1, Serine/threonine-protein kinase TBK1 (Homo sapiens) (UniProt Q9UHD2); settings: at 1 µM;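 further: values are mean inhibition of TBK1, screened as part of the GSK published kinase inhibitor set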
# T1 sequence (whole entry): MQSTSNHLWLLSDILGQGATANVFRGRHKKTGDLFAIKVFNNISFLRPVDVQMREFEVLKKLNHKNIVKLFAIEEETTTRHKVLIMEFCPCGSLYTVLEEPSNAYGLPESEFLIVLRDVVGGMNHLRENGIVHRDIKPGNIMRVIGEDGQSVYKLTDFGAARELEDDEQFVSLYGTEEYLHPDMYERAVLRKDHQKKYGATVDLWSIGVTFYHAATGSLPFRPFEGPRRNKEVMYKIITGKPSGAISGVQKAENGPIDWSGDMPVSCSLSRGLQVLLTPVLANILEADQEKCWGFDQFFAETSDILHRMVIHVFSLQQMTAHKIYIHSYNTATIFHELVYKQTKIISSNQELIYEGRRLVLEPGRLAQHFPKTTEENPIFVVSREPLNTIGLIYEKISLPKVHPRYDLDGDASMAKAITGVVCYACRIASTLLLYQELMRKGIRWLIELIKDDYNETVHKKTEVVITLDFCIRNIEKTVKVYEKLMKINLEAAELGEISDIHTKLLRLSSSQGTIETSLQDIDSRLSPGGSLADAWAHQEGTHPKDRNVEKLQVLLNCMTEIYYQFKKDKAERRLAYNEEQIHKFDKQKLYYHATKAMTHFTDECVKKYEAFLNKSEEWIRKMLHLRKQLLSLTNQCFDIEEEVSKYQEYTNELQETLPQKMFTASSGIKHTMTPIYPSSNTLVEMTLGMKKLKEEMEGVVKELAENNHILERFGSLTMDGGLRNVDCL
# [2] = target: T2, Testis-specific serine/threonine-protein kinase 1 (Homo sapiens) (UniProt Q9BXA7); settings: at 0.1 µM
# T2 sequence (whole entry): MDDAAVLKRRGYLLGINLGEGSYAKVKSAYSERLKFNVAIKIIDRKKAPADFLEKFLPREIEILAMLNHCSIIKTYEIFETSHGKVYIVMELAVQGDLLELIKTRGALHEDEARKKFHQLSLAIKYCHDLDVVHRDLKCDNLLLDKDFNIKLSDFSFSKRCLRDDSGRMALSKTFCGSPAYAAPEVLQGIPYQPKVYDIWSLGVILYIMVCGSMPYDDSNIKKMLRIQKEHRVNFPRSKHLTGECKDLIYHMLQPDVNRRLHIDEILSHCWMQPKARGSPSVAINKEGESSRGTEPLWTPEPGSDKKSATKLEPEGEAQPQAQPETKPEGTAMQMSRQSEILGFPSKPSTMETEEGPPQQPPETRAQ
# [3] = target: T2, Testis-specific serine/threonine-protein kinase 1 (Homo sapiens); settings: at 1 µM
# [4] = target: T3, Testis-specific serine/threonine-protein kinase 2 (Homo sapiens) (UniProt Q96PF2); settings: at 0.1 µM
# T3 sequence (whole entry): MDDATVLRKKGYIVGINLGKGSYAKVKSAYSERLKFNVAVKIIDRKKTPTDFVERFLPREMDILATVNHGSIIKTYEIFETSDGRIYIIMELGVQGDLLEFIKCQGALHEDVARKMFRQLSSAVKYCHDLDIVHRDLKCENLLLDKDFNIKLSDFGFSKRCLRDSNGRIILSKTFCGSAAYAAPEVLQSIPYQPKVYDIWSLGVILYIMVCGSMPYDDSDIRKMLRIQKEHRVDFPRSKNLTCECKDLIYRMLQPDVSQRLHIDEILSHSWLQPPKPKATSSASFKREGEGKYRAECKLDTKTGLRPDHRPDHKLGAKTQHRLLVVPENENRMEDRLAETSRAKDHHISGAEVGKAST
# [5] = target: T3, Testis-specific serine/threonine-protein kinase 2 (Homo sapiens); settings: at 1 µM
# [6] = target: Casein kinase I isoform alpha (Homo sapiens) (UniProt P48729); settings: at 0.1 µM
# Sequence of Casein kinase I isoform alpha (Homo sapiens) (P48729 2-337 limits assumed): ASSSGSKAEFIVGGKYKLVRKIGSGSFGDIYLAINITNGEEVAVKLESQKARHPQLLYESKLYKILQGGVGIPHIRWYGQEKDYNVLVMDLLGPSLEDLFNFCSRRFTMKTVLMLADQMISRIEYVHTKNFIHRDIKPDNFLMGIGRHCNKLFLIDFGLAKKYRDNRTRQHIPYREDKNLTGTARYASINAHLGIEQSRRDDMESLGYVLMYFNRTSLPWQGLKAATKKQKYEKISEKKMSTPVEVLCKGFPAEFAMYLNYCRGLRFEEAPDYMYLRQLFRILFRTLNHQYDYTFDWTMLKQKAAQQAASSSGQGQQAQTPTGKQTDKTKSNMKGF
# [7] = target: Casein kinase I isoform alpha (Homo sapiens) (UniProt P48729); settings: at 1 µM
# [8] = target: Casein kinase I isoform gamma-1 (Homo sapiens) (UniProt Q9HCP0); settings: at 0.1 µM
# Sequence of Casein kinase I isoform gamma-1 (Homo sapiens) (Q9HCP0 whole entry, looked up, canonical isoform): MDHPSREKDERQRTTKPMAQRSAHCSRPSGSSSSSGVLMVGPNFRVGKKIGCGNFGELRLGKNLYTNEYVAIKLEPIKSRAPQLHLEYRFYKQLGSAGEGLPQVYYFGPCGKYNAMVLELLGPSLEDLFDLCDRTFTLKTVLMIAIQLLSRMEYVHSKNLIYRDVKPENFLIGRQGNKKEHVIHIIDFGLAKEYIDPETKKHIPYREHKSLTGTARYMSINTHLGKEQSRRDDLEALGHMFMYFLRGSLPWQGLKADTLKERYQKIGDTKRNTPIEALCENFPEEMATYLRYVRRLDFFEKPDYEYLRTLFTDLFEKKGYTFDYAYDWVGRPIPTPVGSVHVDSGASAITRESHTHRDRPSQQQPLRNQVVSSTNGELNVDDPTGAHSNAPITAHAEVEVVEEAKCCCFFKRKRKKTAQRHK
# [9] = target: Casein kinase I isoform gamma-1 (Homo sapiens) (UniProt Q9HCP0); settings: at 1 µM
# [10] = target: Casein kinase I isoform gamma-2 (Homo sapiens) (UniProt P78368); settings: at 0.1 µM
# Sequence of Casein kinase I isoform gamma-2 (Homo sapiens) (P78368 whole entry, looked up, canonical isoform): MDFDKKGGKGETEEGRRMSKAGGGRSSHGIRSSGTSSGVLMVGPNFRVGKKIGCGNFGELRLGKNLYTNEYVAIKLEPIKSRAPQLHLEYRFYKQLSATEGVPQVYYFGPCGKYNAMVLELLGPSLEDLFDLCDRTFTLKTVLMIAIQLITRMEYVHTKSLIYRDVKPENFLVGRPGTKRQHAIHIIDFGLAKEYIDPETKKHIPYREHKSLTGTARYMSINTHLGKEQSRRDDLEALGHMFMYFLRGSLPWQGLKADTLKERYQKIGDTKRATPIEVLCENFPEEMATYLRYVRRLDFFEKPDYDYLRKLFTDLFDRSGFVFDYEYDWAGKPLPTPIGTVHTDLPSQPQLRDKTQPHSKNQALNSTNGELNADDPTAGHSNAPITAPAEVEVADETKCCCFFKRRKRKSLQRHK
# [11] = target: Casein kinase I isoform gamma-2 (Homo sapiens) (UniProt P78368); settings: at 1 µM
# [12] = target: Casein kinase I isoform gamma-3 (Homo sapiens) (UniProt Q9Y6M4); settings: at 0.1 µM
# Sequence of Casein kinase I isoform gamma-3 (Homo sapiens) (Q9Y6M4 whole entry, looked up, canonical isoform): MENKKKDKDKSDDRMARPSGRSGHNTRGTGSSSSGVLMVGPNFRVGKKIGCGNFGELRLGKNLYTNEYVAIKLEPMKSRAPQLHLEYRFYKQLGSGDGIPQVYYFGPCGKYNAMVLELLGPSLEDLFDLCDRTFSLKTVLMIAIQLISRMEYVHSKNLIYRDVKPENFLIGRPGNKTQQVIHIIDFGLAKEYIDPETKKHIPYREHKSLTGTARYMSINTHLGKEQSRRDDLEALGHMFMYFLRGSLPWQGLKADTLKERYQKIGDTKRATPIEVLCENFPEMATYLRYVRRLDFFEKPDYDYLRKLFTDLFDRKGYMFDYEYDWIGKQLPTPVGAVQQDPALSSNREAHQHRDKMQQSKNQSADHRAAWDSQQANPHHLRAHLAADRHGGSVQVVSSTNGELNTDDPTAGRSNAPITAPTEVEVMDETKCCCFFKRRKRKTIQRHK
# [13] = target: Casein kinase I isoform gamma-3 (Homo sapiens) (UniProt Q9Y6M4); settings: at 1 µM
# [14] = target: Cyclin-dependent kinase 1 (Homo sapiens) (UniProt P06493); settings: at 0.1 µM
# Sequence of Cyclin-dependent kinase 1 (Homo sapiens) (P06493 whole entry, looked up): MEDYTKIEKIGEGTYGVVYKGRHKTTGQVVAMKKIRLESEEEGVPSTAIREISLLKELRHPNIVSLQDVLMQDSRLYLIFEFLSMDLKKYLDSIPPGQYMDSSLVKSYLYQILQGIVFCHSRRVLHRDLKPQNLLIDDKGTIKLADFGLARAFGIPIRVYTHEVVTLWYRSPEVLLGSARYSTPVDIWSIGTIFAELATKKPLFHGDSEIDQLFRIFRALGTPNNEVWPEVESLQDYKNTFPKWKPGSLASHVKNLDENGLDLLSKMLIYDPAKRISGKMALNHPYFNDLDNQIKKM
# [15] = target: Cyclin-dependent kinase 1 (Homo sapiens) (UniProt P06493); settings: at 1 µM
# [16] = target: Cyclin-dependent kinase 2 (Homo sapiens) (UniProt P24941); settings: at 0.1 µM
# [17] = target: Cyclin-dependent kinase 2 (Homo sapiens) (UniProt P24941); settings: at 1 µM
# [18] = target: Cyclin-dependent kinase 2 (Homo sapiens) (UniProt P24941); settings: at 0.1 µM; remark: listed apart in the source
# [19] = target: Cyclin-dependent kinase 2 (Homo sapiens) (UniProt P24941); settings: at 1 µM; remark: listed apart in the source
# [20] = target: CDK3/Cyclin E (Homo sapiens) (UniProt P24864+Q00526); settings: at 0.1 µM;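 further: reported percentages are mean inhibition values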
# Sequence of CDK3/Cyclin E (Homo sapiens) (P24864 whole entry, looked up): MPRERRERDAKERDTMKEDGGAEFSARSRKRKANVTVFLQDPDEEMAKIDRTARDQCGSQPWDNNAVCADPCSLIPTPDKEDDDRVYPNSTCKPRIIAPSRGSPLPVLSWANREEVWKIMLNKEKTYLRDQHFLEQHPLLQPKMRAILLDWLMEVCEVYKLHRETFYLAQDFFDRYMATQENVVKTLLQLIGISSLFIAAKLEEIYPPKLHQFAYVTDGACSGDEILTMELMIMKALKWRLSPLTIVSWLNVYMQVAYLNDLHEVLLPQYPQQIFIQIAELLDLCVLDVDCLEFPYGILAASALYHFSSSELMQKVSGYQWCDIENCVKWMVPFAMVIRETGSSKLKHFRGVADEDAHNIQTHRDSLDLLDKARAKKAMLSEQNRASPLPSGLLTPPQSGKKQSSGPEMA
# Sequence of CDK3/Cyclin E (Homo sapiens) (Q00526 whole entry, looked up): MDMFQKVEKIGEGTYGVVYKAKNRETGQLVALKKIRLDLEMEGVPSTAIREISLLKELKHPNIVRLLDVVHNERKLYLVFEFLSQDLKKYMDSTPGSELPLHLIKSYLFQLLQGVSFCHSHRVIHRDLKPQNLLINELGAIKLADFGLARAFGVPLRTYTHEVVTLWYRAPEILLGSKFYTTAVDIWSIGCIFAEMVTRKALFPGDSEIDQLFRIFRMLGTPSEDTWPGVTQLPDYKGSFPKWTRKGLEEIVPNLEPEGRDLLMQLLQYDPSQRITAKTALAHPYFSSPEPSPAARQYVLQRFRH
Structure (SMILES),inhibition [1] [%],inhibition [2] [%],inhibition [3] [%],inhibition [4] [%],inhibition [5] [%],inhibition [6] [%],inhibition [7] [%],inhibition [8] [%],inhibition [9] [%],inhibition [10] [%],inhibition [11] [%],inhibition [12] [%],inhibition [13] [%],inhibition [14] [%],inhibition [15] [%],inhibition [16] [%],inhibition [17] [%],inhibition [18] [%],inhibition [19] [%],inhibition [20] [%]
Nc1nc(-c2ccccn2)c(-c2ccc3ncccc3n2)s1,5.59,2.46,2.87,0.45,1.96,2.13,6.1,3.23,12.6,3.14,10.1,4,17.4,0.79,3.13,1.62,1.29,4.08,5.96,2.27
CN1CCC(C(=O)Nc2n[nH]c3nnc(-c4ccccc4)cc23)CC1,3.05,5.87,6.95,3.85,6.08,2.13,4,5.08,5.43,3.51,6.16,2.15,4.71,1.44,9.39,1.83,5.99,5.55,7.79,5.12
CC(=O)Nc1cccc(C#Cc2cncnc2Nc2ccc(OCc3cccc(F)c3)c(Cl)c2)n1,-0.27,2.3,4.75,0.15,5.54,0.01,-1.03,-1.49,-2.35,-0.28,-2.14,-0.5,-0.34,-0.13,-0.16,-1.04,-0.26,-1.65,-0.18,1.2
CCn1c(-c2nonc2N)nc2c(C#CC(C)(C)O)nc(CN3CCCC3)cc21,9.67,0.35,9.75,-1.26,-0.69,-1.27,-0.92,-0.23,0.92,-0.27,0.03,-1.33,0.33,1.45,2,2.04,-0.71,0.5,1.53,2.36
COc1cc(C)c(NC(=O)CN(C)C)cc1Nc1nc(Nc2cccc(F)c2C(N)=O)c2cc[nH]c2n1,25.5,61.6,89.3,31.8,73.2,-0.74,21.5,2.04,12.9,1.61,20,1.69,20.6,-0.88,-1.98,0.1,-9.04,-0.26,0.04,-0.76
Cc1nnc(-c2ccc(C)c(-c3ccc(C(=O)Nc4cccc(C#N)c4)cc3)c2)o1,5,0.97,2.9,1.4,2.16,8.37,6.82,1.85,2.59,1.7,1.54,1.46,0.25,0.88,1.11,1.13,0.6,1.82,2.15,4.52
COc1ccc(-c2coc3ncnc(N)c23)cc1,7.65,4.08,3.27,1.1,0.95,6.3,4.04,4.29,4.94,4.25,6.12,3.42,5.14,1.77,3.58,2.89,0.12,6.07,7.82,4.84
O=C1NC(=O)C(N2CCc3ccccc32)=C1c1ccc(Cl)cc1,5.62,3.65,2.94,1.38,0.39,4.4,5.22,4.48,5.14,2.83,5.08,4.47,3.56,1.77,3.26,-1.05,0.31,5.31,6.11,3.85
CS(=O)(=O)Nc1ccc(N/C=C2\C(=O)Nc3ccccc32)cc1,14.2,0.15,2.2,-1.89,-1.19,-2.3,7.96,-1.92,1.81,-1.68,2.22,0.3,3.9,1.78,9.18,1.42,18.1,2.53,22,3.36
CCn1c(-c2nonc2N)nc2ccncc21,1.82,2.36,1.75,0.59,-0.93,0.34,1.43,0.65,-0.84,0.24,0.81,-0.09,1.21,0.77,1.88,1.3,4.47,1.11,4.8,2.26
COc1cccc(-n2ncc3c(N/N=C/c4cccc(F)c4)ncnc32)c1,5.66,2.14,2.06,0.63,0.82,2.35,2.18,-1.45,-0.75,-1.9,-0.18,-1.77,0.64,1.44,33,3.77,39.1,0.9,13,4
NC(=O)c1ccc(-c2nc(-c3ccccn3)c(-c3ccc4c(c3)OCO4)[nH]2)cc1,2.25,2.68,0.88,1.76,0.84,13.1,48.5,1.97,4.22,1.5,3.29,1.05,5.91,0.26,2.49,–,–,–,–,3.35
COc1ccccc1Nc1ncc(-c2ccccc2)o1,2.91,4.78,4.46,2.44,2.11,2.14,2.52,4.56,5.25,4.37,3.85,3.77,5.78,–,0.64,2.24,3.34,1.7,4.15,-1.03
COc1cc2ncn(-c3cc(OCc4ccccc4C(F)(F)F)c(C(N)=O)s3)c2cc1OC,13.6,2.93,6.32,2.18,2.55,1.38,3.61,0.9,2.06,–,1.15,-0.01,1.63,-4.16,-1.4,-2.45,1.5,0.41,4.83,-1.21
